Results on 56 molecules are retold here after PubChem BioAssay (NCI).

The panel holds about 83,000 compounds, 20% with a hit somewhere; the sample as a whole holds those more often.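 Cell lines were cultured in 96-well plates, exposed to a single compound concentration, and assessed for percent growth 48 hours later.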 Values without a mark were called inactive. Active and inactive are the calls of the source. Rule for the calls: active = growth percent below 10; inactive = the rest.

Test in all cases: NCI-60 one-dose screen, 48 h (100 = growth as untreated, 0 = no growth, -100 = all killed)
Experiment [1] relates to NCI-H226 lung. The following applies: 10 µM.
Experiment [2] has as its system NCI-H322M lung. The following applies: 10 µM.
In experiment [3] the test system is HOP-62 NSCLC. The following applies: 10 µM.
In experiment [4] the test system is NCI-H460 lung. The following applies: 10 µM.
Experiment [5] deals with A549/ATCC NSCLC. The following applies: 10 µM.
Experiment [6] deals with 786-0 renal. The following applies: 10 µM.
The subject of experiment [7] is DU-145 prostate. The following applies: 10 µM.
Experiment [8] relates to SF-268 CNS. The following applies: 10 µM.
The test system of experiment [9] is SF-295 CNS. The following applies: 10 µM.
The subject of experiment [10] is SF-539 CNS. The following applies: 10 µM.
The test system of experiment [11] is HCT-15 colon. The following applies: 10 µM.
In experiment [12] the test system is HT29 colon. The following applies: 10 µM.
Experiment [13] deals with SNB-75 CNS. The following applies: 10 µM.
The subject of experiment [14] is SNB-19 CNS. The following applies: 10 µM.
In experiment [15] the test system is PC-3 prostate. The following applies: 10 µM.
The subject of experiment [16] is EKVX NSCLC. The following applies: 10 µM.
The subject of experiment [17] is UO-31 renal. The following applies: 10 µM.
The subject of experiment [18] is ACHN renal. The following applies: 10 µM.
In experiment [19] the test system is MOLT-4 leukemia. The following applies: 10 µM.
Experiment [20] concerns HL-60(TB) leukemia. The following applies: 10 µM unless noted.

For the molecule `COc1cc(OC)c(S(=O)(=O)N(CCCl)CCCl)cc1C(=O)/C=C/c1ccc(Cl)cc1`, the growth was 78.9% in experiment [1]; 71.9% in experiment [2]; 91.7% in experiment [3]; 77.7% in experiment [4]; 71.5% in experiment [5]; 64.4% in experiment [6]. Further, the growth in experiment [7] is 68.8%; in experiment [8] it was 73.2%; in experiment [9], 88.7%; in experiment [10] it was 51.3%; in [11] it was 31.6%; in experiment [12], 79.5%. Also, the growth in experiment [13] was 37.8%; in experiment [14], 65.2%; in experiment [15] it was 70.3%; in [16], 85.5%; in [17], 66.9%; in [18], 65.3%. Further, the growth in [19] was 58.8%.

On to `N#Cc1c(-c2cccs2)c(C#N)c(=O)n(Cc2nc3ccccc3[nH]2)c1N`, for which, in experiment [20], the growth is 108%.

In the case of `CC1(C)CC[C@]23CC[C@]4(C)[C@H](CC[C@@H]5[C@@]6(C)CC[C@H](N)C(C)(C)[C@@H]6CC[C@]54C)[C@H]2[C@H]1OC3`, the growth in experiment [20] was -38.4% (active).

On to `CN(C)CCN(C)c1ccc2ncc(C#Cc3cncc(C(=O)Nc4ccc(CN5CCN(C)CC5)c(C(F)(F)F)c4)c3)n2n1`, for which, in experiment [20], the growth is 36.5%.

Regarding `CC[C@]12C=CCN3CC[C@@]4(c5ccc(OC)cc5N(C)[C@H]4[C@@](O)(C(=O)OC)[C@@H]1OC(=O)CCN1CCc4ccccc4C1)[C@@H]32`, in [20], the growth is 80.4%.

With `COC(=O)c1ccc(NC2=C/C(=N/S(=O)(=O)c3ccc(C(=O)O)cc3)c3ccccc3C2=O)cc1`, in experiment [20], the growth is -15.9% (active).

Take `CCCCCc1ccc(S(=O)(=O)Nc2cc(-c3csc(NC(=O)CN4CCN(C)CC4)n3)ccc2OC)cc1`: the growth in experiment [20] was -52.4% (active).

As for `NS(=O)(=O)c1cccc(Nc2nc(SCC(=O)c3ccc([N+](=O)[O-])cc3)nc3ccccc23)c1`, in [20], the growth was 0.866% (active).

For `O=C(N/N=C\c1ccc(Cl)cc1)c1ccc2nc(-c3ccc(Br)cc3)[nH]c2c1`, the growth in experiment [20] was 41.5%.

For the molecule `COC(=O)CCSC1=C(C)C(=O)c2ccccc2C1=O`, the growth in experiment [20] was 34.9%.

For the molecule `c1ccc(CNc2ncnc3ccc(-c4cnc5[nH]ncc5c4)cc23)cc1`, the growth in experiment [20] was 63.8%.

As for `CCN(CC)c1ccc(/C=N/NC(=O)c2ccc(NS(C)(=O)=O)cc2)c(O)c1`, the growth in [20] is 0.843% (active).

For `O=C(CCCCCCN1CC(=O)N2[C@@H](c3ccc(Cl)c(F)c3)c3[nH]c4ccccc4c3C[C@H]2C1=O)NO`, the growth in experiment [20] is 85.1%.

Turning to `N#Cc1cnc2ccc(-c3cnc4n[nH]nc4c3)cc2c1N1CCc2cc(F)c(Cl)cc21`, in [20], the growth is 20.2%.

Consider `O=C1Nc2cc(OC(F)(F)F)ccc2Oc2ccc(-c3ccnc(N4CCNCC4)c3)cc21`, for which the growth in [20] was -41.4% (active).

With `C#Cc1nc(C2=C(C)C(=N\O)/C(=N/O)C2)cs1`, in [20], the growth was 81.7%.

`N#Cc1cccc(/C(N)=N/C(N)=N/c2nc3ccccc3s2)c1`: the growth in experiment [20] was 4.28% (active).

As to `C#CCNC1CCC(c2csc(C#C)n2)=C1C` (centres undefined), the growth in experiment [20] is 90.6%.

With `COc1ccc(/C=C(\C#N)C(=O)N2c3ccccc3Sc3ccc(SC)cc32)cc1F`, the growth in experiment [20] was 93.5%.

Turning to `CCCCCCCCCC[C@@H](C)[C@@H]1CC(=O)N[C@H]([C@@H](C)O)C(=O)N[C@@H](C)C(=O)N[C@H](C)C(=O)N[C@@H](CCC(N)=O)C(=O)N[C@H](Cc2ccc(O)cc2)C(=O)N[C@@H](C(C)CC)C(=O)O1` (some centres undefined), in experiment [20], the growth was 65%.

As to `COc1ccc(-c2cnc(NC(=O)CCCCCCNC(=O)C(O)(O)C(F)(F)F)s2)cc1`, the growth in experiment [20] is 10.5%.

Turning to `Nc1ccc(-c2nnc(SCc3ccc(O)c4ncccc34)n2-c2ccccc2)cc1`, the growth in [20] is 11.5%.

Regarding `COc1ccc(NC(=O)CCCCCCNC(=O)C(O)(O)C(F)(F)F)cc1`, in [20], the growth is 11.3%.

With `N/C(=N\c1nc2c(Cl)cccc2s1)C(Cl)(Cl)Cl`, the growth in experiment [20] is 25.5%.

As to `COc1ccc(-c2nnc(SCc3ccc(O)c4ncccc34)n2-c2ccccc2)cc1`, the growth in experiment [20] is 10.9%.

Turning to `COc1ccc2c(c1)c(CC(=O)[Se]CCC#N)c(C)n2C(=O)c1ccc(Cl)cc1`, the growth in experiment [20] was -43.8% (active).

Regarding `COc1cc(/C=N/n2cnc3oc(-c4ccccc4)cc3c2=N)cc(CN2CCCCC2)c1O`, the growth in experiment [20] was -17.1% (active).

`Cn1c(SCC(=O)c2ccc(Br)cc2)nc2ccccc2c1=O`: the growth in experiment [20] was 92.1%.

`O=C1NC(=O)c2c1c1c3ccccc3ccc1c1[nH]c3ccccc3c21`: the growth in experiment [20] is 16.8%.

Regarding `CCn1c2ccccc2c2cc(-n3nncc3-c3ccccc3)ccc21`, in [20], the growth was 3.73% (active).

As for `COc1cccc(/C=C(/C)c2ccc3cccc(OC)c3[o+]2)c1O`, the growth in experiment [20] was 99.7%.

For the molecule `COc1cccc2c1[C@H](OC)[C@]13O[C@@]1(C2=O)[C@H](O)[C@H](C)[C@@](O)(C(=O)[C@@H]1O[C@H]1C)[C@@H]3O`, the growth in experiment [20] was -46.6% (active).

In the case of `C#Cc1ccc(NC(=O)c2ccc(/C=C/C(=O)c3nccn3C)cc2)c(F)c1`, the growth in experiment [20] is 7.29% (active).

`CN(C)CCNc1ccc2ncc(C#Cc3cncc(C(=O)Nc4ccc(CN5CCN(C)CC5)c(C(F)(F)F)c4)c3)n2n1`: the growth in [20] was -32.1% (active).

As to `Cc1cccc(/C=C/C(=O)Nc2ncc(Cc3cccc(C)c3)s2)c1`, the growth in [20] is 0.463% (active).

For the molecule `COc1ccc(C2C(C#N)=C(N)Oc3c2sc2ccc(C)cc32)cc1` (centres undefined), in experiment [20], the growth was 12.5%.

Regarding `NC(=S)n1c(=O)n(-c2cccc(C(F)(F)F)c2)c(=O)c2cc(-c3ccc(F)cc3F)ccc21`, the growth in experiment [20] is -46.8% (active).

With `Brc1cccc(-c2cc(-c3cnc4c(c3)OCCO4)n[nH]2)c1`, the growth in experiment [20] was 21.2%.

As to `CC1=C(C)C(=O)C(Nc2ccccc2)=C(Cl)C1=O`, the growth in [20] is 45.6%.

Consider `COc1cccc(COc2ccc(/C=C3/C(=O)Nc4cc(Cl)ccc43)cc2)c1`, for which the growth in [20] is 105%.

`CCO/C=N/C1=C(C#N)C(c2ccc(F)cc2)c2sc3c(CC)cccc3c2O1` (centres undefined): the growth in [20] was -19.1% (active).

For `O=C(O)CC1CCN(c2ccc3nnc(Cl)n3n2)CC1`, the growth in [20] was 104%.

On to `O=C1[C@H]2Cc3c([nH]c4ccccc34)[C@@H](c3ccc(Cl)cc3)N2C(=O)CN1C1CCN(Cc2ccccc2)CC1`, for which the growth in experiment [20] was 12.9%.

As to `Cc1ccc(-c2nc(C(Cl)Cl)nc3cc(-c4ccccc4)nn23)cc1`, the growth in experiment [20] is -12% (active).

On to `O=S(=O)(NC1c2ccccc2C[C@H]1O)c1ccc(Cl)cc1Cl` (some centres undefined), for which the growth in experiment [20] is 98.1%.

For the molecule `CNC(=O)c1cc(-n2ccc3cc(NC(=O)Nc4ccc(N5CCOCC5)c(C(F)(F)F)c4)ccc32)ccn1`, in experiment [20], the growth is -37.1% (active).

Turning to `CC(=O)c1cc(C(=O)N2c3ccccc3Sc3ccccc32)n2c1ccc1ccccc12`, in [20], the growth was 14%.

Consider `COc1ccc(/C=N/NC(=O)c2c(N)nn(C)c2Nc2ccccc2)cc1Oc1ccccc1`, for which the growth in experiment [20] is 100%.

`CC(=O)Nc1ccc(C)c(Nc2cc(-c3ccc(-n4cccn4)cc3)[nH]n2)c1`: the growth in experiment [20] was 12.8%.

With `COc1ccc2oc3c4[nH]c5ccccc5c4c4c(c3c2c1)C(=O)N(O)C4=O`, the growth in experiment [20] was 102%.

As for `Cc1ccc(-n2cc(/C=N/NC(=O)c3nc(N)n[nH]3)c(-c3ccc(S(C)(=O)=O)cc3)n2)cc1`, the growth in [20] is 95.1%.

`CNC(=O)c1cc(-c2ccc(NC(=O)Nc3ccc(N4CCN(C)CC4)c(C(F)(F)F)c3)cc2)nc2cccnc12`: the growth in experiment [20] was -16.4% (active).

On to `COc1cc(OC)cc(-c2cc(-c3c[nH]c4ccccc34)nc(-c3c[nH]c4ccccc34)c2C#N)c1`, for which the growth in [20] is 102%.

Consider `CN1CCN(Cc2ccc(NC(=O)c3cncc(C#Cc4cnc5ccc(OC6CCOCC6)nn45)c3)cc2C(F)(F)F)CC1`, for which the growth in [20] is -43.8% (active).

As for `C#C[C@]1(O)CC[C@H]2[C@@H]3CC=C4c5sc(-c6ccc7c(c6)OCO7)nc5CC[C@]4(C)[C@H]3CC[C@@]21C`, the growth in [20] is 46.8%.

Consider `CCc1nnc(NC(=O)c2cc(-c3ccc(Cl)cc3Cl)oc2C)s1`, for which, in experiment [20], the growth was 88.5%.
